Source: PubChem BioAssay (National Center for Advancing Translational Sciences (NCATS))
RORg inh: blocks mouse ROR gamma transcriptional activity; P51450; Drosophila S2 Gal4-RORgamma UAS-luciferase reporter, 20 h; Potency, µM (series often up to 53.6 µM), without a hit: at the highest dose activity change, negative = inhibition, hits mostly inhibitors; 310,000 compounds, 5.4% hits; AID 2551; also: % is scaled to controls: 0 for no effect and ±100 for the full control effect; nearly all actives have a fitted effect of over 60% in size
Target sequence (P51450 whole entry, looked up, the tested form may be a part): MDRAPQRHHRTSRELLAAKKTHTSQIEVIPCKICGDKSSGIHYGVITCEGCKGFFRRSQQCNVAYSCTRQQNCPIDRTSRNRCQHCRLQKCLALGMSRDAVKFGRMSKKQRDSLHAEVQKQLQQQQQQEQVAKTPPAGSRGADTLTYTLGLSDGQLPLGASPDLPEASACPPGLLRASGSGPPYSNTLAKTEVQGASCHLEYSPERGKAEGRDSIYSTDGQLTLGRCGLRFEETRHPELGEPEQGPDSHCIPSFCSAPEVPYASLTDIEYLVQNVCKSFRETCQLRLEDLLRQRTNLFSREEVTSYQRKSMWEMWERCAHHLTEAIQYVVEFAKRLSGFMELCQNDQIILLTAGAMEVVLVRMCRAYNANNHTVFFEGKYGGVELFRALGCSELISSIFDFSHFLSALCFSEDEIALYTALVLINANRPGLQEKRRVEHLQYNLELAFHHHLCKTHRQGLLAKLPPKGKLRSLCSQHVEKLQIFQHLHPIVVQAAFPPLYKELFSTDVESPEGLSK
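Luminescence from a UAS-regulated Photinus luciferase reporter in stably transfected Drosophila Schneider cells is measured; decreased signal marks ROR gamma inhibition. Fusion expression is induced by 700 uM copper sulfate for 20 hr.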
VP16 counter: inhibits Gal4-VP16 luciferase reporter, ROR gamma counter-screen | Drosophila S2 Gal4-VP16 UAS-luciferase, luminescence, 20 h | Potency, µM (doses to about 53.6 µM), without a hit: at the highest dose activity, negative = inhibition, actives largely listed as inhibitors | 310,000 compounds, 3.5% hits | AID 2546;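 also: Gal4-VP16 expression switched on by copper sulfate through the metallothionein promoter; % is scaled to controls: 0 for no effect and ±100 for the full control effect; nearly all actives have a fitted effect of over 50% in size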
S2 tox: viability counter-screen for ATXN expression inhibitors; S2 cells (HEK-293 line with an ATXN2-luciferase reporter) viability, CellTiter-Fluor protease fluorescence, 24 h; Potency, µM (highest dose often 56.7 µM), usual class: cytotoxic; 400,000 compounds, 0.49% hits; AID 651635; also: nearly all actives have a fitted effect of over 40% in size
TGFb inhibitor: inhibitors of TGF-b signaling | 410,000 compounds, 1.2% hits | Potency, µM (highest dose often 46.1 µM), for inactives: top-dose activity, negative = inhibition, usual class: inhibitors | HepG2 CAGA-GFP TGF-b/SMAD3 reporter, GFP fluorescence, 18 h; TGF-beta stimulated, 500 pg/mL final; also: % is scaled to controls: 0 for no effect and ±100 for the full control effect; nearly all actives have a fitted effect of over 65% in size
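Using HEPG2 CAGA-GFP reporter cells at 1000 cells/well, we pinned test compounds, stimulated with recombinant TGF-beta (500 pg/mL final) and measured total well GFP after 18 h.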
HepG2 viability: kills HepG2 cells in TGF-b inhibitor counter-screen; HepG2 CAGA-GFP viability, ATP luminescence, 18 h; Potency, µM (top dose mostly 46.1 µM), without a hit: at the top dose activity change, negative = cytotoxicity, most hits filed as cytotoxic; 410,000 compounds, 0.76% hits
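CellTiter-Glo luminescence gave cytotoxicity after 18 hours at 37 degrees C. The cells were HepG2 CAGA-GFP in 1% FBS DMEM, stimulated with 500 pg/mL TGF-beta after compound addition. %Activity was normalised to no-cell wells (complete cell-killing) and DMSO (no toxicity), and curves were fitted and classified.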
ATXN2 expr inh: inhibitors of ATXN2 expression; HEK-293 ATXN2-luciferase reporter, luminescence, 24 h; Potency, µM (series often up to 57 µM), inactives show at the highest dose activity change, negative = inhibition, hits mostly inhibitors; 360,000 compounds, 0.72% hits; AID 1745845; also: % is scaled to controls: 0 for no effect and ±100 for the full control effect; nearly all actives have a fitted effect of over 55% in size
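ATXN2-luciferase reporter cells (luciferase flanked by upstream and downstream ATXN2 gene portions) were treated 24 h at 37 °C with compounds at up to 57 uM. SteadyGlo luminescence gave expression; GF-AFC fluorescence gave viability.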
* marks the source's active call; other numbers are inactive results; i = inactive; ? = inconclusive; nt = no result shown; ! = not confirmed by another sample; [ ] = another dose, or the depositor's remark. Shown are actives, neighbours in structure and some others; about 6.1% of the full set was active somewhere. Calls follow the shape of the dose curve; as a rule, active = well fitted curve in the direction sought with a large enough effect; inconclusive = small, poorly fitted or top-dose-only effect, or another doubt; inactive = no such curve, though single readings can be large; an effect the other way counts as inactive or inconclusive. Potency is read from the fitted curve at half-maximal effect.

SMILES | RORg inh | VP16 counter | S2 tox | TGFb inhibitor | HepG2 viability | ATXN2 expr inh
COc1ccc(-n2nc(C(N)=O)c3c2C(=O)N(c2ccc(N4CCCCC4=O)cc2)CC3)cc1 | nt | nt | nt | nt | nt | 5.2%
CCOc1ccc(CNC(=O)c2ccc(Sc3ccc(C)cc3)c(NC(C)=O)c2)cc1OC | ? | -26.4% | i | ? | 0.9% | -9.1%
Cc1cccc(C(=O)Nc2nnc(-c3cccnc3)o2)c1 | 0.708µM* | 1.26µM* | i | -5.4% | -3.8% | -19.2%
CC(NC(N)=O)C(=O)Nc1ccc(Cl)c(S(=O)(=O)Nc2ccc(Br)cc2)c1 (centres undefined) | 6.31µM* | 3.16µM* | i | 10.4% | -8.9% | 7.3%
Cc1noc(C)c1CCC(=O)N1CCOc2ccc(CN3CCN(c4ccccn4)CC3)cc2C1 | nt | nt | i | nt | nt | nt
CCOC(=O)Cn1cc(/C=N/N2C(=O)C3C4C=CC(C4)C3C2=O)c2ccccc21 (centres undefined) | 3.4% | -20.7% | i | 6.31µM* | -36.6% | -9.3%
NC(=O)/C(=N\OC(=O)c1ccco1)c1nc(-c2ccc(Br)cc2)cs1 | 4.47µM* | ? | i | -25.5% | -54.6% | -13.6%
O=C(NNC(=S)Nc1ccc(F)cc1)C1CC1c1ccc(Cl)cc1 (centres undefined) | ? | 20µM* | i | -7.9% | -5.7% | -8.5%
O=C(CNC(=O)c1cccc(Br)c1)N/N=C/c1cc(Br)cc(Br)c1O | 2.51µM* | 12.6µM* | i | -2.1% | -23.5% | ?
COc1ccccc1C(=O)Nc1ccccc1C(=O)OCc1cc(=O)n2ccsc2n1 | nt | nt | i | 2.3% | -7.7% | 3.4%
COc1ccc(C(CCN2CCCCC2)c2c(OC)cc(OC)c3c(-c4ccccc4)cc(=O)oc23)cc1 (centres undefined) | ? | ? | 22.4µM* | ? | 17.8µM*! | ?
COc1ccc2no[n+]([O-])c2c1 | 6.31µM* | 7.08µM* | nt | nt | nt | nt
CCCCC/C=C\C/C=C\C/C=C\CCCCCCC(=O)O[C@H](COCCCCCCCCCCCCCCCC)COP(=O)([O-])OCC[N+](C)(C)C | -20.7% | -1.6% | nt | nt | nt | nt
CC(C)(C)n1ncc2c(=O)n(Cc3ccc(Cl)cc3C(F)(F)F)cnc21 | nt | nt | nt | -1.6% | -19.6% | nt
S=C(NCCCN1CCOCC1)NCCCN1CCOCC1 | -14.9% | -14.7% | i | -16.9% | -1.0% | -7.4%
CCCn1c(NC(=O)c2ccc(Cl)c(S(=O)(=O)N3CCCC3)c2)nc2ccccc21 | 1.58µM* | 3.55µM* | ? | -7.3% | -15.7% | -30.3%
COC(=O)c1ccc2c(=O)n(CCCCCC(=O)N3CCN(c4cccc(C)c4C)CC3)c(=O)[nH]c2c1 | nt | nt | nt | 2.82µM* | -2.2% | nt
O=c1ccn(Cc2ccccc2)c2ccccc12 | ? | -2.3% | i | ? | -12.2% | -0.2%
CCCCC[C@H](O)/C=C/C=C\CCCCCCCCCC(=O)O | -18.8% | -9.9% | nt | nt | nt | nt
Cc1ccc(C(=O)CSc2nc(C(C)C)nc3ccccc23)cc1 | ? | 6.0% | i | -4.3% | 2.9% | 2.0%[11.3 µM]
CCn1c2ccccc2c2cc(/C=N/NC(=O)c3ccccc3)ccc21 | 8.91µM* | ? | ? | ? | -54.9% | ?
CCN1/C(=C/C=C/c2sc3ccccc3[n+]2CC)Sc2ccccc21 | ? | ? | 11.2µM* | ? | -32.1% | 7.08µM*
CCn1c(SCC(=O)Nc2ccc(C)cc2Br)nnc1-c1nonc1NC(C)=O | nt | nt | i | -7.4% | -8.0% | -13.0%
Cc1nn2cc(-c3ncc(C(F)(F)F)cc3Cl)cnc2c1Br | -28.6% | -1.8% | i | 1.7% | -3.2% | 39.4%
CCn1cc([N+](=O)[O-])c(C(=O)N2N=C(c3ccc4ccccc4c3)CC2c2cc(Br)ccc2O)n1 (centres undefined) | 38.2% | ? | i | 20µM* | -55.6% | ?
SMILES | RORg inh | VP16 counter | S2 tox | TGFb inhibitor | HepG2 viability | ATXN2 expr inh
CC1(C(=O)O)CCC2(C)CCC3(C)C(=CC(=O)C4C5(C)CCC(O)C(C)(C)C5CCC43C)C2C1 (centres undefined) | -0.9% | -5.8% | nt | nt | nt | nt
COC(=O)[C@H](Cc1ccccc1)NC(=O)C/C=C\[C@@H](C)[C@@H](CO)OC | 16.1%[10 µM] | 3.9%[10 µM] | nt | nt | nt | nt
COc1ccc(Nc2c(-c3ccco3)nc3ccc(C)cn23)cc1 | 17.8µM* | -9.2%[10 µM] | i | 3.5% | -0.3% | nt
Cc1ccc(-n2nc3c(N4CCC(C(=O)NCc5ccc(C)o5)CC4)nnc(C)c3c2C)cc1 | -6.6% | -2.5% | i | ? | -27.5% | ?
COC(=O)c1cccc(NC(=S)N2CCCCC2)c1 | 18.3% | -21.8% | i | 4.0% | 17.3% | 26.6%[11.3 µM]
CCOC(=O)c1nnn(-c2ccc([N+](=O)[O-])cc2[N+](=O)[O-])c1C | 7.08µM* | ? | i | 10µM* | 15.8µM* | 1.0%
C=C1C(=O)[C@]23C[C@H]1CC[C@H]2[C@]1(C)[C@@H](OC(C)=O)CC[C@@](C)(C(=O)O)[C@H]1C[C@@H]3O | nt | nt | nt | 5.62µM* | -79.4% | 3.16µM*
C[N+](C)(CCCCCC[N+](C)(C)C1c2ccccc2-c2ccccc21)C1c2ccccc2-c2ccccc21 | nt | nt | i | nt | nt | nt
CN(C)/C=N/C(=S)Nc1ccccc1F | -30.0% | -1.9% | i | 15.7% | -12.8% | 11.9%
COc1ccc(-c2n[nH]c(=S)nc2-c2ccc(OC)cc2)cc1 | 7.08µM* | ? | i | -22.6% | 0.5% | 4.3%
Oc1ccc(/C=N/NC(=S)N2CCOCC2)cc1 | 1.12µM* | ? | i | ? | -30.9% | -14.4%
COc1ccccc1NC(=S)NC(=O)Cc1ccc(Cl)cc1 | 7.08µM* | 4.47µM* | i | -20.4% | 1.3% | -11.9%
c1ccc(-c2nc3c(ccc4ccccc43)[nH]2)nc1 | 0.355µM* | 1µM* | i | ? | -30.7% | 19.4%
c1ccc(-c2cc3c(ccc4nonc43)nn2)cc1 | 13.6% | 5.8% | i | 4.2% | -0.7% | 56.4%
COc1ccc(NC(=S)Nc2nc(CC(=O)Nc3ccccc3OC)cs2)cc1 | 1.78µM* | 4.47µM* | i | ? | -29.6% | -7.3%
O=C(NC1CC(=O)N(c2ccccc2)C1)c1ccc(S(=O)(=O)N2CCCC2)cc1 (centres undefined) | nt | nt | nt | ? | -20.8% | nt
Cc1ccc(F)cc1NC(=O)c1ccc(Cn2nc(N3CCN(c4ccccc4)CC3)ccc2=O)o1 | nt | nt | nt | -25.6% | -20.2% | nt
Cc1cc(Cl)ccc1NS(=O)(=O)c1ccc2c(c1)CC(C)N2C(=O)C1CCC1 (centres undefined) | nt | nt | i | 11.2µM* | -22.2% | -28.3%
O=C(NNc1nc2cc3c(cc2s1)OCO3)c1ccc(F)cc1 | 1.26µM* | ? | i | -2.7% | -11.0% | -0.2%
Cc1cc(C(O)c2ncc(-c3ccc(Oc4ccccc4)cc3)[nH]2)ccc1F (centres undefined) | nt | nt | ? | ? | -102.5% | ?
C=Nc1ccc(/C=C/c2ccnc3ccccc23)cc1 | nt | nt | nt | -10.1% | -68.1% | nt
